In the first experiment the target is CPNE5. Put plainly: pooled miR-30 sensor sort-seq; sequence = guide strand. The following applies: shRNA.
The sequence TAGTGCTGGATGATCTCTCCGA returned a sensor-assay potency score (higher = more potent) of 0.148.

With TAGATCAAAACGGAGGTTCTGC, the sensor-assay potency score (higher = more potent) is -0.116.

For the sequence TTGTCGATGACTTCGGTGCGCC, the sensor-assay potency score (higher = more potent) was -0.869.

With TAATCCACAATGAACTTGCGCA, the sensor-assay potency score (higher = more potent) was -0.151.

For the sequence TTCTTCATTTTCTTTTTCGGGT, the sensor-assay potency score (higher = more potent) was -0.414.

Turning to TTGTCCAGGAGGTTCCTGCAGG, the sensor-assay potency score (higher = more potent) was -0.916.

As to TTGGTCAGGGATCTCTGCCAGC, the sensor-assay potency score (higher = more potent) was -1.14.

As for TTCTTGTCCAGCTTGTTGGCAC, the sensor-assay potency score (higher = more potent) was -0.22.

In a further experiment the target is CRB1. The description is as above. The note with it: shRNA.
As to TTTGAGAAATTGCTCTTCCTGA, the sensor-assay potency score (higher = more potent) is -0.258.

ATAAATATCTGTATTATCCTTC: the sensor-assay potency score (higher = more potent) came to 0.756.

On to TTGAAGAACATTCATTGACGTC, for which the sensor-assay potency score (higher = more potent) was -0.696.

Sequence TTATATTGTCAATAGCTCTGTC yielded a sensor-assay potency score (higher = more potent) of 0.532.

With TTGAGGTCGATCTCACACTGGG, the sensor-assay potency score (higher = more potent) is -0.294.

Consider TTACATCTTGGATACAGCCTTT, for which the sensor-assay potency score (higher = more potent) was -0.193.

Turning to TTTATATTGTCAATAGCTCTGT, the sensor-assay potency score (higher = more potent) worked out at 0.0403.

TGTCTGAACAAGAACAATCATT: the sensor-assay potency score (higher = more potent) is -1.04.

For TTCAAATCCTTGAAGCACCGGC, the sensor-assay potency score (higher = more potent) was determined as 0.589.

In the case of TTGGCTTTCACACCAATCCTTT, the sensor-assay potency score (higher = more potent) is -1.07.

On to TATTATTACATTTGCATCCCTT, for which the sensor-assay potency score (higher = more potent) was -0.226.

Turning to TTCATTGACGTCTTCTTCGCAG, the sensor-assay potency score (higher = more potent) worked out at 0.387.

For the next experiment, the target named is CRB3. The description is as above. The note with it: shRNA.
On to TGGGAGAACTGCTCCTCGCTAC, for which the sensor-assay potency score (higher = more potent) was -1.03.

For the sequence TTGCCATCGGAGCTGGAGCTGG, the sensor-assay potency score (higher = more potent) was -1.68.

On to AAGACCACGATGATAGCAGTGA, for which the sensor-assay potency score (higher = more potent) was -0.0143.

Consider TGCTCCTCGCTACTGGGCCGGT, for which the sensor-assay potency score (higher = more potent) is -1.75.

Sequence TTTGAAGTACCTTCTTCCCTGC came in with a sensor-assay potency score (higher = more potent) of 0.11.

For TCCGTCTGCCGCTTCTCCCGAA, the sensor-assay potency score (higher = more potent) was -1.23.

TATTCTCATTTGCAGAAGTGGT: the sensor-assay potency score (higher = more potent) was -1.61.

Turning to TGGACGCAGGTTGCCATCGGAG, the sensor-assay potency score (higher = more potent) is -1.88.

As for ATGAAGGCAAAACAGTGCTATT, the sensor-assay potency score (higher = more potent) was -1.64.

Take TTGCAGAAGTGGTCTGTATTTG: the sensor-assay potency score (higher = more potent) was -1.49.

Turning to ATAGCAGTGATGGCTTCTGGAC, the sensor-assay potency score (higher = more potent) was -1.45.

For the sequence TTCTCATTTGCAGAAGTGGTCT, the sensor-assay potency score (higher = more potent) was -0.965.

The target in the next experiment is CREB5. Described as above. The note with it: shRNA.
As for TTAACAGGCAACAACCACCAGA, the sensor-assay potency score (higher = more potent) is -0.508.

For TTACTTGTAAGTTTATTGCTGC, the sensor-assay potency score (higher = more potent) is 0.486.

Take TTTAAAAACAAGTAGATCCTAC: the sensor-assay potency score (higher = more potent) stood at 0.376.

TAGAACATTGTATTTGAACTGA: the sensor-assay potency score (higher = more potent) is -0.137.

For TTAAGTATAGCTTAGCTGCTGC, the sensor-assay potency score (higher = more potent) was -0.267.

With TTGAACAATGTAATCTGTGTAG, the sensor-assay potency score (higher = more potent) is -0.458.

In the case of TTATGTGTTAACAACAACTGTT, the sensor-assay potency score (higher = more potent) is -0.0254.

For TTTAATGACAAACTCAACTTAC, the sensor-assay potency score (higher = more potent) is -0.383.

The record behind these values is the OligoGym collection.
Also: reference of the scale not given here.
